Source: the supplement of paper PMC10849652
About 7,900 targets were measured; listed, in parts, are those with a hit and a random draw of the rest. About 0.6% of all pairs of compound and target were hits.

Compound: Cc1cc(SCc2sc(-c3ccc(C(F)(F)F)cc3)nc2C)ccc1OCC(=O)O
Experiment: log2 fold change, soluble protein after heating vs DMSO (PISA); higher = thermal stabilisation; K562 cells, 10 uM, 30 min; active = over 0.2 and 3.5 SD of the protein, either way, in both replicates (recomputed)
Outline: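 K562 cells at 2×10^6 cells/mL were treated for 30 min with 10 μM compound, and aliquots were heated for 3 min over 48°C-58°C before pooling. Extraction used PBS with 0.5% NP-40 at 4°C, and soluble protein was the supernatant after 21,000xg for 90 min, measured by TMTpro 16plex LC-MS/MS with channel sums equalised. Thermal stability values, relative to control samples and from duplicates, are log2 fold changes.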

UniProt Q9UKL6, sequence (Q9UKL6 whole entry, looked up): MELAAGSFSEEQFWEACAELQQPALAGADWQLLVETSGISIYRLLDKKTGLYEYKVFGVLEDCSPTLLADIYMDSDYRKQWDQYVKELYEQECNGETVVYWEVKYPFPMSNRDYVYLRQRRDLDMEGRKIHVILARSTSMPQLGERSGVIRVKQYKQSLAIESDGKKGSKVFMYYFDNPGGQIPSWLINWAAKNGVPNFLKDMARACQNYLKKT
UniProt Q9Y2I7, sequence (Q9Y2I7 whole entry, looked up): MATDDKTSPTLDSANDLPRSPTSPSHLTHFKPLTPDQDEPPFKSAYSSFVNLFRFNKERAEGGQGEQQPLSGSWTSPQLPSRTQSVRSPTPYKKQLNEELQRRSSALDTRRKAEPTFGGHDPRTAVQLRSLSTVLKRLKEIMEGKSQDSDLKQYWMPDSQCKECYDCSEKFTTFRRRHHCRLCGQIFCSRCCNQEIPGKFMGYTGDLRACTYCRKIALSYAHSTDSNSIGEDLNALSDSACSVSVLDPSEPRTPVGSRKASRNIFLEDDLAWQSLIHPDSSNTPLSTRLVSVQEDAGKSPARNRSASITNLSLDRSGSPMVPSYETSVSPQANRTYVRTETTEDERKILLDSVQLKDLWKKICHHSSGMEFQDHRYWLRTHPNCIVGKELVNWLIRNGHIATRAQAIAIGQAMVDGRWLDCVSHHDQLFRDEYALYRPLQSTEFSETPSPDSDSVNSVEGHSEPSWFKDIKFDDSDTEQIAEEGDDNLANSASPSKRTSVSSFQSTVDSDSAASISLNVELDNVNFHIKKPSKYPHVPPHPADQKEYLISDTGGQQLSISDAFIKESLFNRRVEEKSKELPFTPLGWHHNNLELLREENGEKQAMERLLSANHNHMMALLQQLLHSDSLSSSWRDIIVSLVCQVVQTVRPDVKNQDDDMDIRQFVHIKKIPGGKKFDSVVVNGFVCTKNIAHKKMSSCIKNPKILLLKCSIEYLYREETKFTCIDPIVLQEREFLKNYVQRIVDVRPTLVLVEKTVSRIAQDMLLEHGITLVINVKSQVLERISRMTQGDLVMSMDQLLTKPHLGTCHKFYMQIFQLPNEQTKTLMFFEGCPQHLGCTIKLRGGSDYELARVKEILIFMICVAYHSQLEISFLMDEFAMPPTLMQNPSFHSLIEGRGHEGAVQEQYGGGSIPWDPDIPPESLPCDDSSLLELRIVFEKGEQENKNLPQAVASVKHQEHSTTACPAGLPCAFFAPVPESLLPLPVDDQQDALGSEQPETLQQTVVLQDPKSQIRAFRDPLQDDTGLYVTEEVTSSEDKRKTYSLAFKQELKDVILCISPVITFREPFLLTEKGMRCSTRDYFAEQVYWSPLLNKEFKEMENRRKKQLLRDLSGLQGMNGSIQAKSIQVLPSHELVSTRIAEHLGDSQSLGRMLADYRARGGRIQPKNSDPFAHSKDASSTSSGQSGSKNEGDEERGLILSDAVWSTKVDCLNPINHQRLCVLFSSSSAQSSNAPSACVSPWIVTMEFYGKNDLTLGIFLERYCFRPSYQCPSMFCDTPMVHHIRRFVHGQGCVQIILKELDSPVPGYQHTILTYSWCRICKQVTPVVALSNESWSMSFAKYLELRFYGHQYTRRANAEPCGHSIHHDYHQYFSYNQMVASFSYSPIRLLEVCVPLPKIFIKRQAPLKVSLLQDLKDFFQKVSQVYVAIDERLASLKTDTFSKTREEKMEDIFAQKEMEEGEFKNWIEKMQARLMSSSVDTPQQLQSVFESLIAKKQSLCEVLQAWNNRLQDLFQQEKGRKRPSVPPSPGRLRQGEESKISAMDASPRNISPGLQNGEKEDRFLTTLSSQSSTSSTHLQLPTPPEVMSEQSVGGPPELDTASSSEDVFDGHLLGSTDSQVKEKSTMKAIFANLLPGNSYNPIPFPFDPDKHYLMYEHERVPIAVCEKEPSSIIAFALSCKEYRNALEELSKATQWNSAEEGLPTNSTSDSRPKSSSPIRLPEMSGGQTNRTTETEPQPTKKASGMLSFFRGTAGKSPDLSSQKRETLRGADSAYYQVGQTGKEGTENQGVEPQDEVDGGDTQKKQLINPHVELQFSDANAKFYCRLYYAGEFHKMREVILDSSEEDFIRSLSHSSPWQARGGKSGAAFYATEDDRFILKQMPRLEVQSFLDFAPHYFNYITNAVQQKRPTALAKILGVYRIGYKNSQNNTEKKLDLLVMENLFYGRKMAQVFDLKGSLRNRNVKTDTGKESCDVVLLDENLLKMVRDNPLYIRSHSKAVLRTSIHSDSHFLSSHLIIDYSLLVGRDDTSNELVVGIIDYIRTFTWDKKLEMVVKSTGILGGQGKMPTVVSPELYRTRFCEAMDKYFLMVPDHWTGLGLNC
UniProt Q13200, sequence (Q13200 whole entry, looked up): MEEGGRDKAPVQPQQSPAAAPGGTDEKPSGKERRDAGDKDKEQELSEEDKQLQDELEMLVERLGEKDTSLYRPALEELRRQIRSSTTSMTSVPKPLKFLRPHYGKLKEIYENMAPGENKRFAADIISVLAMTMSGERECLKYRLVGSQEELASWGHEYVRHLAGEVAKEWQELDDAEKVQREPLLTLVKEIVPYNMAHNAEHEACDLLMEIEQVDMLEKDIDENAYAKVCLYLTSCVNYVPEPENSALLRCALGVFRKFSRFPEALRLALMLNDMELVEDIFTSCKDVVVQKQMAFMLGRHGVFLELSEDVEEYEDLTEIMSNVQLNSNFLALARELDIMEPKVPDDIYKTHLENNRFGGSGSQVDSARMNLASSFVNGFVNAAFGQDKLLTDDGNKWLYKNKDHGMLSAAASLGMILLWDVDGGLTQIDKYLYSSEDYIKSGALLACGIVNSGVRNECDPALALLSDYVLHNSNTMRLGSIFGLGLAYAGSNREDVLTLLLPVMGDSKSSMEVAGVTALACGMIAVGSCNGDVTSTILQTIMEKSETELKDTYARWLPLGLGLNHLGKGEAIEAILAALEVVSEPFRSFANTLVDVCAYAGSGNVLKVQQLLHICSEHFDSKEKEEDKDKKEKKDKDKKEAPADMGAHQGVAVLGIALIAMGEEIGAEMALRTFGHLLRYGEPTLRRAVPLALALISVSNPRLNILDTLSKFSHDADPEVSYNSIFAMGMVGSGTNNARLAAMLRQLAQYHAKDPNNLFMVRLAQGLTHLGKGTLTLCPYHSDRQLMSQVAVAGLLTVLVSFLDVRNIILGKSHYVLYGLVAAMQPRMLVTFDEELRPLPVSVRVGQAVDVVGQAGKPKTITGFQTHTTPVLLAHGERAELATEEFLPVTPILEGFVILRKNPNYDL
UniProt Q8N4L2, sequence (Q8N4L2 whole entry, looked up): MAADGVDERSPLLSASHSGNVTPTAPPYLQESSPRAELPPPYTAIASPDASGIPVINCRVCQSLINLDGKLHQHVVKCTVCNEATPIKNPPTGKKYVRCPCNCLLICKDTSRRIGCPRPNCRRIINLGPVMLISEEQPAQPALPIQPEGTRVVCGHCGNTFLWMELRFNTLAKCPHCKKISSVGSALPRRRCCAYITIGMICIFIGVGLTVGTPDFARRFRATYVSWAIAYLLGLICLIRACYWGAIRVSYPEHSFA
UniProt Q04759, sequence (Q04759 whole entry, looked up): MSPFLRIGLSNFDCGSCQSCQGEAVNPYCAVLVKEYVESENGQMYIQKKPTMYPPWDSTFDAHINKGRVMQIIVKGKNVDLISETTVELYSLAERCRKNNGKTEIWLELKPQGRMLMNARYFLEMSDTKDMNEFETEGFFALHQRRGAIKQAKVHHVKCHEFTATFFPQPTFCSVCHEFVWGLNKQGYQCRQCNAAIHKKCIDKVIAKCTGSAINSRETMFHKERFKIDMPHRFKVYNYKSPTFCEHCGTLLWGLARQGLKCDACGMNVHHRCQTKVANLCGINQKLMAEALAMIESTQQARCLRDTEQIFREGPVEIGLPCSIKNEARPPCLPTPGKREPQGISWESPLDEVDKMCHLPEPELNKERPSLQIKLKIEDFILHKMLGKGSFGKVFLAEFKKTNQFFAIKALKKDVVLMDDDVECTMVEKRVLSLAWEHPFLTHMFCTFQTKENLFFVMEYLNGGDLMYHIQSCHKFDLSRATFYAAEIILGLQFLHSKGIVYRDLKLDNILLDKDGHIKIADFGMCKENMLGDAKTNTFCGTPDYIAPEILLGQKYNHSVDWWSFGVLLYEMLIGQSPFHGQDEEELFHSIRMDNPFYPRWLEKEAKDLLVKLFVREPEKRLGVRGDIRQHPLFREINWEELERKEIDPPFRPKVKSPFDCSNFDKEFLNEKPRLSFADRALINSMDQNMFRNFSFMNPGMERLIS
UniProt Q8WUM4, sequence (Q8WUM4 whole entry, looked up): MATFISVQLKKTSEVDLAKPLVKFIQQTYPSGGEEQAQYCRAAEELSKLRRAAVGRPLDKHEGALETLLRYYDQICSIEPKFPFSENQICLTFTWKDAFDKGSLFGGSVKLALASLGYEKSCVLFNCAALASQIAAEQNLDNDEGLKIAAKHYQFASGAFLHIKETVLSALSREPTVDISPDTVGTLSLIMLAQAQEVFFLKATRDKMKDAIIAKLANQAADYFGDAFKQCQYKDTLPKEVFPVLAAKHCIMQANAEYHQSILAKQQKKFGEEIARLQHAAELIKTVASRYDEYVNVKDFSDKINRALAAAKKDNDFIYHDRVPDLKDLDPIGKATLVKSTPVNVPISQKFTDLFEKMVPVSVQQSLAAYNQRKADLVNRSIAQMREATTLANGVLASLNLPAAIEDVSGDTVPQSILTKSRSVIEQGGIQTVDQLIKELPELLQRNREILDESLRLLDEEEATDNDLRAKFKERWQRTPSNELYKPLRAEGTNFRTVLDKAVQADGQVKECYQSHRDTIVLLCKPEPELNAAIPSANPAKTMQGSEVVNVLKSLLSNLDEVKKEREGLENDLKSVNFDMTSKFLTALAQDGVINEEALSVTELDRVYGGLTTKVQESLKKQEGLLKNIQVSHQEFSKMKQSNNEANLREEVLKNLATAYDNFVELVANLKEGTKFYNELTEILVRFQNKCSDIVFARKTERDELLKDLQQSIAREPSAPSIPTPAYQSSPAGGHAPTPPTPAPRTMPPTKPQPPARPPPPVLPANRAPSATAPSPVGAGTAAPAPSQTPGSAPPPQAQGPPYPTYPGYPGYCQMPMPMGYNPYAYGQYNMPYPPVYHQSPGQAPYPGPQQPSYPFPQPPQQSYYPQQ

log2 fold change, inactive:
PPP6R1 (UniProt Q9UPN7) -0.01
PLIN2 (UniProt Q99541) 0.031
PELP1 (UniProt Q8IZL8) 0.111
PCGF2 (UniProt P35227) 0.15
PTPN23 (UniProt Q9H3S7) 0.13
PBK (UniProt Q96KB5) 0.157
POTEI (UniProt P0CG38) -0.021
PDE4DIP isoform 4 (UniProt Q5VU43) 0.008
PSMD2 (UniProt Q13200) 0.004
PPT2 isoform 3 (UniProt Q9UMR5) -0.069
PLA2G15 (UniProt Q8NCC3) -0.016
PRPF38B (UniProt Q5VTL8) -0.002
PELO (UniProt Q9BRX2) 0.07
PIGT (UniProt Q969N2) 0.047
PRKCQ (UniProt Q04759) 0.023
PDCD6IP (UniProt Q8WUM4) 0.17
PRIM2 (UniProt P49643) 0.145
POLR2B (UniProt P30876) 0.03
PIP4P2 (UniProt Q8N4L2) 0.013
PTMA (UniProt P06454) -0.042
POLD3 (UniProt Q15054) 0.008
PCTP (UniProt Q9UKL6) -0.033
PSMC3 (UniProt P17980) 0.011
POLR3K (UniProt Q9Y2Y1) -0.059
PPP2R5C isoform 4 (UniProt Q13362) -0.01
PCYT1A (UniProt P49585) 0.094
PEF1 (UniProt Q9UBV8) 0.019
PITRM1 isoform 2 (UniProt Q5JRX3) 0
PURA (UniProt Q00577) -0.012
PPIL1 (UniProt Q9Y3C6) 0.014
PIKFYVE (UniProt Q9Y2I7) 0.091
PNPLA8 (UniProt Q9NP80) -0.002
PNPLA2 (UniProt Q96AD5) -0.065
PGGT1B (UniProt P53609) -0.143
PI4K2A (UniProt Q9BTU6) 0.001
PRPF40A (UniProt O75400) 0.104
POLD1 (UniProt P28340) 0.046
